The record followed here is PubChem BioAssay (NCI).

Among the test systems are DU-145 prostate; K-562 leukemia; MALME-3M melanoma; MDA-MB-231 breast; RXF 393 renal; SF-268 CNS; SF-295 CNS; SF-539 CNS; UACC-257 melanoma; M14 melanoma; HCT-15 colon; HT29 colon; SNB-75 CNS; SNB-19 CNS; U251 CNS; PC-3 prostate; SK-MEL-5 melanoma; UACC-62 melanoma; LOX IMVI melanoma; SK-MEL-28 melanoma.
Common to all, as to assay: NCI-60 one-dose screen, 48 h (100 = growth as untreated, 0 = no growth, -100 = all killed)
What all share (settings): 10 µM unless noted

Compounds without any hit were thinned out: in the full panel of roughly 83,000, 20% have a hit.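 Negative percent growth values reflect cell death: -40 means 40% of the cells present at the start died, and -100 means all died.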 Values without a mark were called inactive. Active and inactive are the calls of the source. The calls were made as follows: active = growth percent below 10; inactive = the rest.

Regarding `CC[C@H](Nc1nc(N)nc(C2CC2)c1C#N)c1nc2cccc(NCc3ccc(C(=O)NO)cc3)c2c(=O)n1-c1ccccc1`, the growth in the test on DU-145 prostate was -29.3% (active); with K-562 leukemia, -14% (active); with MALME-3M melanoma, -2.35% (active); in the test on MDA-MB-231 breast, 2.7% (active); in the test on RXF 393 renal, -15.2% (active); with SF-268 CNS, 4.22% (active). The growth in the test on SF-295 CNS is -26.9% (active); in the test with SF-539 CNS, -0.037% (active); with UACC-257 melanoma, -2.7% (active); with M14 melanoma it was -18.6% (active); in the test with HCT-15 colon, 19%; with HT29 colon, 13.4%. Also, the growth in the test with SNB-75 CNS is -2.59% (active); in the test on SNB-19 CNS, 7.25% (active); with U251 CNS, -4.25% (active); with PC-3 prostate it was 10.1%; in the test with SK-MEL-5 melanoma it was -29.5% (active); in the test on UACC-62 melanoma it was -19% (active). In addition, the growth in the test on LOX IMVI melanoma is -89.2% (active).

In the case of `C=C(C)c1ccc(/C=N/NC(N)=S)cc1`, the growth was 97.6% in the test with DU-145 prostate; 89% in the test on K-562 leukemia; 116% with MALME-3M melanoma; 96.8% in the test with MDA-MB-231 breast; 94.6% in the test with RXF 393 renal; 109% with SF-268 CNS. The growth is 76.5% with SF-295 CNS; 99.2% in the test on SF-539 CNS; 257% with UACC-257 melanoma; 87.2% in the test on M14 melanoma; 96% in the test on HCT-15 colon; 86.1% with HT29 colon. The growth was 104% in the test on SNB-75 CNS; 97.3% in the test with SNB-19 CNS; 93.9% with U251 CNS; 100% with PC-3 prostate; 95.1% with SK-MEL-5 melanoma; 88.9% in the test on UACC-62 melanoma. Besides, the growth with LOX IMVI melanoma is 97.4%; in the test on SK-MEL-28 melanoma it was 109%.

Consider `O=Cc1ccc2nc(C(Cl)(Cl)Cl)ccc2c1`, for which the growth was 102% in the test on DU-145 prostate; 121% with K-562 leukemia; 91.4% in the test with MALME-3M melanoma; 108% in the test with MDA-MB-231 breast; 94.7% in the test with RXF 393 renal; 107% with SF-268 CNS. Besides, the growth is 97.2% with SF-295 CNS; 98.8% in the test with SF-539 CNS; 103% in the test with UACC-257 melanoma; 81.6% with M14 melanoma; 101% in the test with HCT-15 colon; 102% in the test with HT29 colon. Further, the growth in the test on SNB-75 CNS was 99.9%; in the test on SNB-19 CNS, 102%; in the test on U251 CNS it was 92.8%; in the test on PC-3 prostate, 98.4%; with SK-MEL-5 melanoma it was 95%; in the test with UACC-62 melanoma it was 106%. Further, the growth in the test with LOX IMVI melanoma is 96.1%; with SK-MEL-28 melanoma, 105%.

In the case of `COc1ccc(/C(=C\c2cc(OC)c(OC)c(OC)c2)C(=O)N2CCCNCC2)cc1`, the growth is 115% in the test on DU-145 prostate; 108% with K-562 leukemia; 113% with MALME-3M melanoma; 94% in the test on MDA-MB-231 breast; 98.4% in the test with RXF 393 renal; 106% with SF-268 CNS. Moreover, the growth is 101% in the test with SF-295 CNS; 108% with SF-539 CNS; 102% with UACC-257 melanoma; 105% with M14 melanoma; 103% in the test with HCT-15 colon; 106% in the test on HT29 colon. In addition, the growth in the test on SNB-75 CNS is 88.7%; in the test with SNB-19 CNS, 100%; in the test on U251 CNS, 109%; in the test on PC-3 prostate, 91.8%; in the test on SK-MEL-5 melanoma, 99.7%; with UACC-62 melanoma, 105%. Moreover, the growth with LOX IMVI melanoma was 103%; in the test with SK-MEL-28 melanoma, 111%.

In the case of `Oc1c(C(c2ccc(F)cc2)N2CCCCC2)ccc2cncnc12` (configuration not stated), the growth with DU-145 prostate is 23.3%; with K-562 leukemia, 10.4%; in the test with MALME-3M melanoma, 3.63% (active); with MDA-MB-231 breast, 14.4%; in the test with RXF 393 renal, 31.1%; in the test with SF-268 CNS, 20.9%. For the same molecule, the growth in the test on SF-295 CNS was -1.59% (active); in the test on SF-539 CNS, 13.9%; with UACC-257 melanoma it was 0.316% (active); in the test with M14 melanoma it was 15.7%; with HCT-15 colon it was 26%; in the test on HT29 colon, 13.5%. The growth in the test with SNB-75 CNS is 7.45% (active); in the test on SNB-19 CNS, 11.1%; with U251 CNS it was 1.52% (active); in the test on PC-3 prostate it was 10.6%; in the test with SK-MEL-5 melanoma, -19.7% (active); in the test with UACC-62 melanoma, -0.545% (active). Also, in the test with LOX IMVI melanoma, the growth was 7.17% (active).

For the molecule `COC(=O)/C=C/c1cc(OC(C)=O)c2c(c1)[C@@H](C(=O)OC)[C@H](c1ccc(OC(C)=O)c(OC(C)=O)c1)O2`, the growth in the test on DU-145 prostate is -9.78% (active); in the test with K-562 leukemia it was 8.05% (active); with MALME-3M melanoma it was 48.7%; in the test on MDA-MB-231 breast, 14.1%; with RXF 393 renal it was 37.1%; in the test with SF-268 CNS, 24.2%. Besides, the growth with SF-295 CNS is 23.9%; with SF-539 CNS, -23.9% (active); with UACC-257 melanoma, 48.3%; with M14 melanoma, 2.76% (active); in the test with HCT-15 colon, 8.71% (active); with HT29 colon, 11.8%. Also, the growth in the test with SNB-75 CNS is -3.49% (active); in the test on SNB-19 CNS, 34.6%; in the test with U251 CNS it was 18.1%; in the test on PC-3 prostate, 14.3%; with SK-MEL-5 melanoma, -42.4% (active); in the test on UACC-62 melanoma it was 33.6%. The growth with LOX IMVI melanoma was 7.76% (active).

On to `COc1ccc(/C(=C\c2cc(OC)c(OC)c(OC)c2)C(=O)N2CCNCC2)cc1`, for which the growth is 112% in the test on DU-145 prostate; 92.4% in the test with K-562 leukemia; 108% with MALME-3M melanoma; 102% in the test with MDA-MB-231 breast; 99.2% in the test on RXF 393 renal; 103% in the test with SF-268 CNS. The growth with SF-295 CNS was 104%; in the test on SF-539 CNS, 102%; with UACC-257 melanoma it was 91.3%; with M14 melanoma it was 99%; in the test on HCT-15 colon it was 104%; with HT29 colon it was 95.6%. Besides, the growth in the test on SNB-75 CNS was 83%; in the test on SNB-19 CNS, 99.7%; with U251 CNS it was 94.6%; in the test with PC-3 prostate, 90.7%; in the test on SK-MEL-5 melanoma, 93.4%; in the test on UACC-62 melanoma, 90%. Besides, the results for the growth in the test with LOX IMVI melanoma and with SK-MEL-28 melanoma were 87.5% and 112%, respectively.

As for `Cc1ccc(NC(=O)c2[nH]c(SCCN(C)C)nc2-c2ccc(F)cc2)cc1Nc1ccc2ncn(C)c(=O)c2c1`, the growth in the test on DU-145 prostate was 80.1%; in the test with K-562 leukemia it was 40.2%; in the test with MALME-3M melanoma it was -12.8% (active); with MDA-MB-231 breast, 40.6%; in the test on RXF 393 renal, 71.5%; with SF-268 CNS it was 71.1%. Moreover, the growth with SF-295 CNS is 82.9%; with SF-539 CNS, 65%; in the test with UACC-257 melanoma it was 22%; in the test with M14 melanoma it was 2.94% (active); with HCT-15 colon, 65.4%; with HT29 colon, 21.4%. Further, the growth with SNB-75 CNS was 66%; in the test with SNB-19 CNS, 92.4%; in the test with U251 CNS, 66.6%; in the test with PC-3 prostate, 88.5%; with SK-MEL-5 melanoma, 30.8%; with UACC-62 melanoma, 12.5%. Also, the growth in the test with LOX IMVI melanoma was 28%; in the test with SK-MEL-28 melanoma, 16.5%.
